Marburg entry inh: qHTS for inhibitors of binding or entry into cells for Marburg Virus. Potency, µM (top dose mostly 37.8 µM), for inactives: top-dose activity change, negative = inhibition, most hits filed as inhibitors. AID 540276, 2011. Marburg virus pseudotyped entry inhibition, cell reporter. 300,000 compounds, 1.8% hits; calls by dose curve; tested in HEK293 cells; further: potency means the concentration at half of the fitted maximal effect
Lassa entry inh: qHTS for Inhibitors of binding or entry into cells for Lassa Virus; Lassa virus pseudotype entry inhibition, cell reporter; AID 540256, 2011; Potency, µM (titrated, usually from 37.9 µM), for the others: at the highest dose activity change, negative = inhibition, actives largely listed as inhibitors; 300,000 compounds, 1.2% hits; calls by dose curve; tested in HEK293 cells; further: potency means the concentration at half of the fitted maximal effect; nearly all actives have a fitted effect of over 50% in size
HCV inh: qHTS Assay for Inhibitors of Hepatitis C Virus (HCV) | Huh7.5.1 HCVcc-Cre infection, luciferase reporter, 44 h | Potency, µM (doses to about 41.8 µM), without a hit: at the top dose activity change, negative = inhibition, most hits filed as inhibitors | 340,000 compounds, 3.4% hits | AID 651820, 2012; active means well fitted inhibition curve with a large enough effect; inconclusive means small, poorly fitted or top-dose-only effect, or another doubt; inactive means no such curve, though single readings can be large or run the other way; further: potency means the concentration at half of the fitted maximal effect
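Compounds are dispensed onto cells plated 4 h earlier at 1,000 per well, with HCVcc-Cre virus (about 0.5 moi) added next. Following 44 h of culture, luminescent signal is measured for 15 sec after 15 min with substrate at room temperature.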
FMDV inh: High Throughput Screening for Foot and Mouth Disease Virus Antivirals; 410,000 compounds, 1.2% hits; FMDV antiviral cell-based qHTS; AID 1159524, 2015; Potency, µM (top dose mostly 57.9 µM), for the others: top-dose activity change, negative = inhibition, actives largely listed as inhibitors; calls by dose curve; tested in HEK293T cells; further: read-out not given here; potency means the concentration at half of the fitted maximal effect; nearly all actives have a fitted effect of over 45% in size
HCMV antiviral: qHTS Assay for inhibitors of the human cytomegalovirus (HCMV); 410,000 compounds, 4.5% hits; HFF cells, HCMV-luciferase reporter, 72 h; active compounds read low; AID 1259415, 2018; activity change, negative = inhibition, % at 57.5 µM; in the data active means activity change below about -60%; inconclusive means no clear call, values can overlap the other calls; inactive means above about -39%
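Two-dose cell screen: HFF monolayers treated with compounds and infected with luciferase-expressing HCMV at 1 PFU/cell, 72 h at 37C, then lysed for luciferase measurement.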
Numbers without * were called inactive; [ ] = remark or other dose. Sampled rows, rich in hits. Any-hit rate of the full collection: about 7.9%. On the % scale 0 is the no-effect control and ±100 the full control effect.

`Cc1cn2c(=O)cc(COC(=O)c3cccc(NC(=O)COc4ccccc4Cl)c3)nc2s1` gave Lassa entry inh 29%[46.1 µM], FMDV inh 8.9µM* and HCMV antiviral 45.
Screening CC(=O)Oc1ccc2ccccc2c1C(NC(=O)Cc1ccccc1)c1ccc(Cl)cc1 (configuration not stated) returned Marburg entry inh inconclusive, Lassa entry inh 5%, HCV inh 10µM*, FMDV inh inconclusive and HCMV antiviral -28.
COc1ccccc1CNC(=O)C(=O)NCC(c1cccnc1)N1CCN(c2ccccc2)CC1 (configuration not stated) was read as Lassa entry inh -21%[46.1 µM], FMDV inh 0% and HCMV antiviral -17.
Screening O=C(CSc1nnc(CNc2ccc(F)cc2)n1CC1CCCO1)N1CCOCC1 (configuration not stated) returned Marburg entry inh 8%[46.1 µM], Lassa entry inh -4%, HCV inh 14%, FMDV inh 11% and HCMV antiviral -98*.
Screening O=C(CCn1c(=O)c2cccn2c2ccccc21)Nc1ccc(F)cc1 returned Lassa entry inh inconclusive, HCV inh inconclusive, FMDV inh -10% and HCMV antiviral 60.
CNc1ccc(Br)cc(C(=O)/C=C/c2ccc(OC)cc2OC)c1=O was read as Marburg entry inh -7%, Lassa entry inh -1%, HCV inh -28%, FMDV inh inconclusive and HCMV antiviral -66*.
Screening O=C(C1CC1)N1CCc2cc(Br)cc(S(=O)(=O)N3CCCCCC3)c21 returned Marburg entry inh -30%, Lassa entry inh -1%, HCV inh inconclusive, FMDV inh -8% and HCMV antiviral 21.
Screening CN(C)c1ccc(/C=C/C=C/c2sc3ccccc3[n+]2C)cc1 returned Marburg entry inh inconclusive, Lassa entry inh inconclusive, HCV inh inconclusive, FMDV inh 40µM* and HCMV antiviral -95*.
For CC(=O)Nc1ccc(C=C(C(C)=O)C(C)=O)cc1 the results were Marburg entry inh -12%, Lassa entry inh -8%, HCV inh 18%, FMDV inh 32µM* and HCMV antiviral 8.
Screening CCOC(=O)c1ccccc1NS(=O)(=O)c1c(-c2ccc(C)cc2)csc1C(=O)OC returned Lassa entry inh -29%[46.1 µM], FMDV inh 0% and HCMV antiviral -65*.
`CS(=O)(=O)N(CC(=O)NCC1CCCO1)c1ccc(F)c(Cl)c1` (configuration not stated) gave Marburg entry inh 0%, Lassa entry inh -11%, HCV inh 3%, FMDV inh -14% and HCMV antiviral -60*.
`O=C(CC[C@H]1O[C@@H](n2ccc(=O)[nH]c2=O)[C@H](O)[C@@H]1O)N[C@H](Cc1ccccc1)C(=O)NC1CCCCC1` gave FMDV inh -12% and HCMV antiviral 1.
COc1ccc(Nc2nccc3[nH]c(-c4cccc(F)c4)cc23)cc1 was read as HCMV antiviral -34.
Screening COc1ccc(NC(=O)C(c2ccc(Cl)cc2)C(C)C)cn1 (configuration not stated) returned Marburg entry inh inconclusive, Lassa entry inh inconclusive, HCV inh -16% and FMDV inh -16%.
`CC1CCN(c2c(NCC3CCC(C(=O)Nc4ccccn4)CC3)c(=O)c2=O)CC1` (configuration not stated) gave Marburg entry inh 2%, Lassa entry inh 2%, HCV inh -1%[8.37 µM], FMDV inh 6% and HCMV antiviral -13.
`CCOC(=O)c1c(C)[nH]c(C(=O)OCC(=O)NC(C)(C)C)c1C` gave Marburg entry inh -6%[46.1 µM], Lassa entry inh inconclusive, HCV inh 14µM*, FMDV inh -26% and HCMV antiviral -80*.
For CN(C(=O)COC(=O)CNC(=O)c1cccs1)c1c(N)n(Cc2ccccc2)c(=O)[nH]c1=O the results were HCV inh 7%, FMDV inh -3% and HCMV antiviral -6.
N#C/C(=C\c1ccc(-c2ccc(C(=O)O)cc2)o1)C(=O)Nc1ccccc1C(=O)O was read as Lassa entry inh 12%[46.1 µM], FMDV inh -3% and HCMV antiviral 16.
Screening COc1cccc(N(C(=O)c2ccco2)c2nc(-c3sc(NC(=O)c4ccco4)nc3C)cs2)c1 returned Marburg entry inh -2%, HCV inh 4µM*, FMDV inh -6% and HCMV antiviral inconclusive.
Cc1cccc2cc(C(c3nnnn3Cc3ccccc3)N3CCCc4ccccc43)c(=O)[nH]c12 (configuration not stated) was read as Marburg entry inh inconclusive, Lassa entry inh -10%[14.3 µM], FMDV inh 36% and HCMV antiviral -83*.
Screening CCCCCCCCCCCCC(C(=O)O)C(C)C(=O)O (configuration not stated) returned FMDV inh 10%.
`COC(=O)c1cn(CCOc2ccccc2OC)c2ccccc12` gave Marburg entry inh inconclusive, Lassa entry inh -17%, HCV inh inconclusive, FMDV inh inconclusive and HCMV antiviral -2.
CCOC(=O)c1csc(-c2ccc(COC(=O)c3ccccc3)o2)n1 was read as FMDV inh 10%.
`CCc1ccc(C(=O)/C=C/c2ccc([N+](=O)[O-])o2)cc1` gave Marburg entry inh inconclusive, Lassa entry inh inconclusive, HCV inh -6%, FMDV inh 35µM* and HCMV antiviral 29.
N#CCCn1c(=O)c(CCc2ccccc2)nc2cnc(Nc3ccccc3)nc21 was read as FMDV inh -5%.
`Cc1c(C(=O)N2CC3CCC2C3)sc2ncnc(NCCc3ccccn3)c12` (configuration not stated) gave FMDV inh -9%.
`Cc1cc(C)nc(N2CCN(c3ccc(F)cc3)CC2)n1` gave HCV inh 10µM*, FMDV inh 24% and HCMV antiviral -24.
`CC1CCN(C(=O)CCCC(=O)N2CCC(C)CC2)CC1` gave HCV inh 7%, FMDV inh 1% and HCMV antiviral -1.
For CCc1ccccc1NC(=O)CC1NCCNC1=O (configuration not stated) the results were Marburg entry inh 4%[46.1 µM], Lassa entry inh -7%[46.1 µM], FMDV inh -13% and HCMV antiviral 3.
`O=C(Cc1ccc2c(c1)OCO2)NN=Cc1ccc([N+](=O)[O-])o1` gave Marburg entry inh 10µM*, Lassa entry inh inconclusive, HCV inh 10µM*, FMDV inh -19% and HCMV antiviral -39.
CCN(c1cccc(C)c1)S(=O)(=O)c1cc2c(cc1C)n(C)c(=O)c(=O)n2C was read as Lassa entry inh -21%[46.1 µM], FMDV inh -24% and HCMV antiviral -7.
